Compound activity deposited in PubChem BioAssay by Sanford-Burnham Center for Chemical Genomics.
Shown are actives, neighbours in structure and some others; about 4% of the full set was active somewhere.
TIM10 inh = TIM10 yeast growth inhibition | S. cerevisiae TIM10 strain growth, BacTiter-Glo luminescence, 24 h | inhibition, % at 10 µM | hit rate 1.4% among 330,000 | AID 463195;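 active = inhibition of 40% or more at the single tested concentration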;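 note: wild-type TIM10 isogenic control strain grown at permissive 25 °C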
tim10-1 inh = growth inhibitors of tim10-1 mutant yeast. hit rate 2.2% among 330,000. inhibition, % at 20 µM. S. cerevisiae tim10-1 ts strain growth, BacTiter-Glo, 24 h;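 active = inhibition of at least 40%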;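 note: mutant grown at 25 °C; 0% = DMSO wells with yeast and 100% = wells holding no yeast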
NALP1 inh = NALP1 inhibition; S. cerevisiae NALP1/ASC/caspase-1 growth, X-gal OD620, 72 h; inhibition, % at 10 µM; hit rate 0.61% among 280,000; in the data active = inhibition mostly above about 24%, no sharp cut-off; inactive = mostly below about 32%
NALP3 yeast inh = inhibitors of NALP3 inflammasome in yeast. Yeast reconstituted NLRP3/ASC/caspase-1, beta-gal luminescence, 24 h. inhibition, % at 10 µM. hit rate 0.39% among 330,000. AID 2825;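 active = inhibition of 50% or more; inactive = inhibition below 50%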;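 note: plate controls were induced DMSO wells for no effect and uninduced yeast grown without galactose for full effect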
tim23-1 inh = inhibits growth of tim23-1 mutant yeast; AID 463212; inhibition, % at 20 µM; hit rate 1.3% among 330,000; S. cerevisiae tim23-1 growth, BacTiter-Glo luminescence, 24 h;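 active = growth inhibition of the mutant yeast at or above 50%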;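 note: temperature-sensitive mutant grown at 25 °C; plate controls were DMSO-treated mutant yeast for no effect and medium wells lacking yeast for full effect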
tim10 confirm = TIM10 yeast growth inhibition, confirmed | shares compounds with TIM10 inh | hit rate 63% among 4,600 | S. cerevisiae tim10 strain growth, BacTiter-Glo luminescence, 24 h | inhibition, % at 10 µM | AID 463215;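 active = inhibition of yeast growth at or above a set limit in either of two replicates at 10 µM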;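 note: this counterscreen used the strain with wild-type TIM10; 0% = yeast with DMSO and 100% = medium wells lacking yeast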
Active calls of the source: *; · = no result shown.

SMILES | TIM10 inh | tim10-1 inh | NALP1 inh | NALP3 yeast inh | tim23-1 inh | tim10 confirm
CC(=O)N1CCC(O)(c2ccc3c(c2)OCO3)CC1 | -5.4 | 5.9 | 8.0 | 8.6 | 5.6 | ·
COCCOC(=O)C1=C(C)NC(=O)NC1c1cccc2ccccc12 (centres undefined) | 50.7* | 1.7 | 2.4 | -9.4 | 3.5 | -7.5
COc1ccc2nc3sc(C(=O)NCCN4CCc5ccccc5C4)cc3cc2c1 | 75.5* | 30.7 | -8.3 | 12.2 | 38.6 | 80.0*
O=C(O)CCNc1cc2ccccc2cc1C(=O)O | 29.0 | 3.2 | -2.1 | 6.5 | 14.3 | ·
O=C(c1cnn2c1NC(c1ccc(Br)cc1)CC2C(F)(F)F)N1CCN(C23CC4CC(CC(C4)C2)C3)CC1 (centres undefined) | 42.0* | 35.2 | 3.5 | 5.3 | 41.0 | 14.4
CNc1ncc(C(=O)c2ccc(Cl)c(Cl)c2)s1 | 55.0* | 36.7 | -1.6 | 34.8 | 47.4 | 30.2
CCOc1ccc(-c2nc(N)ncc2-c2ccc(OC)cc2)c(O)c1 | 6.8 | -9.0 | 27.8 | 30.6 | 22.9 | ·
O=C(NC(=S)Nc1ccc(Cc2ccncc2)cc1)c1ccccc1 | 50.6* | 29.3 | 11.4 | 22.0 | 30.1 | -28.8
COc1cc(C(=S)N2CCOCC2)ccc1OC(=O)c1ccc([N+](=O)[O-])cc1[N+](=O)[O-] | 43.5* | 18.4 | 0.1 | 12.1 | 13.0 | 36.7*
COc1cccc(-c2nn(-c3ccccc3)cc2CO)c1 | 15.5 | 32.4 | -5.2 | 31.3 | 13.5 | ·
COc1ccccc1N1CCN(C(=O)Nc2ccc(F)c(Cl)c2)CC1 | 28.7 | 35.6 | -2.7 | 17.2 | 29.5 | ·
NNC(=S)Nc1ccc(C(F)(F)F)cc1Cl | 43.6* | 31.1 | 20.0 | 17.9 | 38.1 | 12.3
O=C(N/N=C/c1ccc(O)c(O)c1)NC12CC3CC(CC(C3)C1)C2 | -3.0 | 20.3 | 5.8 | 4.5 | 12.6 | ·
Cn1c(=O)c2c(nc(SCc3ccccc3)n2Cc2ccc(Cl)cc2)n(C)c1=O | 43.0* | 24.9 | -17.3 | 7.6 | 11.6 | 26.3
CSc1ccccc1C(=O)Nc1cccc(C)c1 | 43.7* | 19.9 | 2.8 | 31.1 | 36.5 | 30.0
COCCNC(=O)/C(C#N)=C/c1cccc(NC(=O)c2ccccc2Cl)c1 | 26.9 | 38.4 | 20.4 | 27.3 | 31.0 | ·
COc1cccc(NC(=O)Nc2cccn(Cc3ccccc3)c2=O)c1 | 43.8* | 6.9 | 8.7 | 9.9 | 30.4 | 28.0*
NNC(=O)c1cc(C23CC4CC(CC(C4)C2)C3)[nH]n1 | 10.6 | 9.2 | -4.9 | 5.7 | 19.2 | ·
Oc1cc2c(cc1CN1CCN(c3ncccn3)CC1)OCO2 | 7.7 | 8.0 | -4.8 | 8.6 | 20.0 | ·
CC(C)Cn1[nH]c2c3c(ccc2c1=O)C(=O)c1ccccc1C3=O | 57.5* | 24.1 | -2.6 | 29.8 | 28.4 | 49.0*
Cc1ccc2nc(/C(C#N)=C\c3ccc([N+](=O)[O-])o3)[nH]c2c1 | 83.9* | 17.3 | 52.0* | -15.2 | 28.7 | 95.2*
Cc1occc1C(=O)N/N=C/c1ccc(OCc2ccccc2)cc1 | 5.2 | -9.8 | -13.8 | 17.4 | 17.1 | ·
CCCC(=O)N1CCN(c2ccc(NC(=O)c3cccs3)cc2Cl)CC1 | 46.3* | 11.4 | -13.6 | 44.8 | 31.1 | 16.8
O=C(CN1CCN(c2nc(-c3ccc(Cl)cc3)cs2)CC1)NCc1ccco1 | 41.8* | 20.3 | 29.0 | 9.6 | 23.2 | 28.9*
O=C(NCC1CCCCC1)c1ccc([N+](=O)[O-])cc1 | -1.0 | 8.5 | 16.1 | 24.4 | 17.7 | ·
SMILES | TIM10 inh | tim10-1 inh | NALP1 inh | NALP3 yeast inh | tim23-1 inh | tim10 confirm
Cc1[nH]nc(N=CC2=C(O)CC(c3ccco3)CC2=O)c1-c1ccc(Cl)cc1 (centres undefined) | 21.2 | 25.4 | 20.0 | 2.8 | 27.0 | ·
Cc1ccc(S(=O)(=O)N2CCOCC2)cc1C(=O)NCC1CCCCC1 | 8.3 | 11.9 | · | 15.1 | 11.6 | ·
CCCC/C(C)=N/NC(=O)c1cn(-c2ccccc2)nc1-c1ccccc1 | 16.6 | 31.1 | -7.0 | 7.8 | 34.2 | ·
CCOC(=O)C1(Cc2ccccc2C(F)(F)F)CCN(C2CCN(C(C)=O)CC2)CC1 | -11.6 | -8.3 | 11.2 | 9.7 | 19.5 | ·
C[C@H](CO)N1C[C@H](C)[C@H](CN(C)S(C)(=O)=O)Oc2c(cccc2N(C)C)C1=O | -2.7 | -0.9 | · | 11.8 | 0.0 | ·
Cc1ccccc1NC(=O)COc1coc(CN2CCN(c3ccccc3)CC2)cc1=O | -5.2 | -12.1 | · | 17.7 | 2.3 | ·
Cc1cc(Cl)ccc1C(=O)C1CCCN(C(=O)CN2CCOC2=O)C1 (centres undefined) | 8.5 | -5.8 | -1.1 | 10.9 | 2.5 | ·
Cc1c(Cl)ccc2sc(NC(=O)C3CC3)nc12 | 43.9* | 18.4 | 4.8 | 24.9 | 49.9 | 37.9*
CCOc1ccc(Br)cc1S(=O)(=O)NC(=O)c1ccccc1 | -5.5 | 12.5 | -1.5 | 17.4 | 3.7 | ·
Cc1nn2c(-c3ccco3)nnc2c2ccccc12 | 61.6* | 36.1 | · | 12.0 | 42.9 | 47.9*
CC1CCCC(NC(=O)COC(=O)c2ccc([N+](=O)[O-])s2)C1C (centres undefined) | 61.6* | -7.2 | · | 32.4 | -21.0 | 61.1*
CN1/C(=C\C(=S)NC(=O)c2ccccc2Cl)C(C)(C)c2ccccc21 | 40.3* | 36.1 | 30.7 | 24.2 | 49.7 | 14.9
CC1(C(=O)OCC(=O)Nc2ccc3ccccc3c2)CC1(Cl)Cl (centres undefined) | 47.9* | 21.0 | 20.4 | 9.5 | 43.2 | 32.1*
CC1N(C)c2cc(NC(=O)c3cccs3)c(P(=O)(Nc3ccc([N+](=O)[O-])cc3)N3CCOCC3)cc2C1(C)C (centres undefined) | 11.2 | 15.4 | 3.3 | 22.6 | 6.1 | ·
COc1ccc(NC(=O)c2cc3n(n2)C(C(F)(F)F)CC(c2ccc4c(c2)OCO4)N3)cc1OC (centres undefined) | 40.6* | 38.5 | -5.0 | 13.2 | 34.3 | 35.2*
O=C(Oc1ccc(OC(=O)c2ccco2)c(S(=O)(=O)c2ccc(Cl)cc2)c1)c1ccco1 | 48.9* | 25.3 | 19.5 | 5.9 | 32.1 | -6.2
Nn1c(SCc2c(F)cccc2F)nnc1-c1ccccn1 | 25.7 | 18.3 | 28.7 | 7.7 | 28.3 | ·
CCOc1ccc(N/C(SCc2cccc([N+](=O)[O-])c2)=C(/C#N)C(N)=O)cc1 | 45.7* | 39.4 | 4.8 | -2.7 | 37.7 | 41.5*
Cc1noc(NS(=O)(=O)c2ccc(NC(=O)C34CC5CC(C3)CC(n3cnc(Br)n3)(C5)C4)cc2)c1C | -1.3 | 9.5 | 23.6 | 6.3 | 8.2 | ·
C[C@@]12CCC=C[C@H]1[C@H](c1ccc(C(F)(F)F)cc1)N(Cc1ccccc1)C2=O | 35.8 | 37.5 | 3.6 | 22.9 | 42.3 | ·
O=C(Nc1cccc(S(=O)(=O)N2CCCCCC2)c1)c1ccc(Cl)nc1 | -36.9 | -12.9 | · | -0.6 | 10.4 | ·
Brc1ccc(CSc2nnc(-c3cnccn3)n2Cc2ccco2)cc1 | 44.7* | 39.0 | 33.0 | 5.1 | 45.7 | 15.6
O=C(COc1ccc(Cl)cc1)N1CCN(c2ccc([N+](=O)[O-])c(N3CCCCC3)c2)CC1 | 42.3* | 38.8 | 37.0 | 15.3 | 38.4 | 25.1
